From PubChem BioAssay
This is a sample that favours compounds with a hit; in the whole collection about 3.4% have one here.
eIF4E-4G inh – eIF4E/eIF4G interaction inhibition in translation initiation | TR-FRET eIF4E-eIF4GI(517-606) binding, 2 h | P63073+Q04637 | inhibition, % at 21.7 µM | hit rate 0.37% among 220,000 | AID 782;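 also: 0% = full FRET control wells and 100% = background wells lacking eIF4GI fragment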
Mcl-1 Bim block – disrupts Bim peptide binding to human Mcl-1; inhibition, % at 10 µM; hit rate 0.1% among 190,000; Bead-based flow cytometry, Bim peptide-Mcl-1 binding; Q07820; in the data active = inhibition above about 40%;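 also: 0% = no compound tracer wells and 100% = peptide blocker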
14-3-3 Bad inh – disrupts binding of bovine 14-3-3 zeta to phospho-Bad peptide; hit rate 0.71% among 220,000; P63103; inhibition, % at 21.7 µM; TR-FRET 14-3-3zeta/Dy647-pBad peptide displacement, 1 h; AID 781;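 active = inhibition above about 70%, limit read from the data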;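 also: 0% = full 14-3-3 plus peptide FRET controls and 100% = background without 14-3-3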
Mcl1-Bid inh – disrupts binding of human Mcl-1 to Bid peptide. inhibition, % at 21.7 µM. TR-FRET Mcl-1/Bid-Dy647 peptide binding, 1536-well. hit rate 0.97% among 220,000;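 active = compounds that cut the binding signal by more than half at the single screening dose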;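 also: His-tagged Mcl-1 with europium anti-His antibody binding Bid BH3 peptide; 0% = Mcl-1 plus peptide wells and 100% = peptide-only wells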
NCF1 inh – p47phox (human) inhibition; inhibition, % at 24.7 µM; p47phox/p22phox peptide binding, fluorescence polarization, 2 h; AID 1274; P14598; hit rate 0.53% among 220,000;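 also: 0% = p47phox with labelled peptide and 100% = labelled peptide alone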
Mcl1-Noxa inh – Mcl-1/Noxa interaction inhibition; Q07820; TR-FRET Mcl-1/Noxa peptide binding, 2 h; inhibition, % at 21.7 µM; hit rate 1.5% among 220,000; AID 1022;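 active = compounds that cut the protein-peptide binding signal by more than 50% relative to plate controls in a single-dose test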;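 also: His-tagged Mcl-1 with rhodamine Noxa BH3 peptide and terbium anti-His antibody; 0% = Mcl-1 plus Noxa peptide wells and 100% = peptide-only wells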
* marks the source's active call; other numbers are inactive results; / = no result given; [ ] = another dose, or the depositor's remark.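 The calls were made as follows, unless noted: active = inhibition above about 30% (limit read from the data); inactive = the rest.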

SMILES	eIF4E-4G inh	Mcl-1 Bim block	14-3-3 Bad inh	Mcl1-Bid inh	NCF1 inh	Mcl1-Noxa inh
O=[N+]([O-])c1cccc(-n2nnnc2CNCc2ccccc2)c1	-2.4	/	1.6	-17.2	-2.0	-8.9
O=C(Cn1c(O)c(/C=C2\C=Nc3ccc(Br)cc32)sc1=O)N1CCCC1	-1.2	-6.0	5.4	-4.5	39.0*	-6.5
COC(=O)c1ccccc1NC(=O)CSc1ncn[nH]1	2.2	/	-2.5	-22.8	-0.5	-6.0
C/C=C/c1ccc(OCCn2cncn2)c(OC)c1	15.6	3.0	83.7*	9.5	3.1	14.3
CCc1cccc(NC(=O)Cn2c3[n+](c4ccc(C(F)(F)F)cc42)CCCCC3)c1	-2.8	-3.0	32.4	-51.8	1.1	25.4
CSc1cccc(NC(=O)CN(C)S(=O)(=O)c2ccc(F)cc2)c1	-10.3	-2.0	-7.5	1.3	4.4	-2.6
Cn1cccc1Cc1nnc(SCC(N)=O)n1CCc1ccccc1	-2.1	-3.0	-7.5	-26.9	89.2*	-4.0
Cc1ccc(Nc2nc(-c3ccc(S(=O)(=O)N4CCCC4)cc3)cs2)cc1C	-10.6	0.0	85.6*	-29.0	-25.2	9.5
Cc1ccc(Cn2c(S(=O)(=O)O)nc3ccccc32)cc1	-4.0	-2.0	80.6*	3.3	-8.3	16.4
Cc1nc(NC(=O)c2ccc(-c3cc4ccccc4oc3=O)cc2)ccc1Br	-5.0	-2.0	66.4	19.2	11.9	-55.1
O=C(Nc1ccccc1)NC1CCS(=O)(=O)C1 (stereo not given)	4.7	1.0	-8.3	97.7*	-15.6	5.0
O=C(COC(=O)c1ccc2c(c1)S(=O)(=O)N=C1CCCCCN12)NCc1cccs1	3.8	/	0.4	-12.8	3.1	13.9
C(=C\c1nnc2c3ccccc3ncn12)/c1ccccc1	1.8	-2.0	-7.2	-8.2	-10.9	-35.0
O=C(N/N=C/c1ccccc1)c1ccco1	4.6	/	0.6	-28.3	1.6	-20.4
CCOC(=O)C(C)Sc1ccc2nnc(-c3ccc(F)cc3)n2n1 (stereo not given)	50.8*	-6.0	-4.0	-3.0	-0.6	4.0
O=C(COC(=O)c1ccc(Br)o1)Nc1nc2c(F)c(F)c(F)cc2s1	1.1	/	-5.4	-36.8	-84.7	39.5
CCN(CC)c1ccc(NC(=O)Cn2cc3c(n2)CCC(C)C3)c(C)c1 (stereo not given)	-0.8	2.0	3.9	-9.1	-9.8	60.7*
CC1(CC(=O)N/N=C/c2cc3c(cc2Br)OCO3)OCCO1	-3.1	3.0	-6.9	-14.1	-4.9	3.1
Cc1c(NC(=O)COC(=O)c2cc(-c3ccc(-c4ccccc4)cc3)nc3ccccc23)c(=O)n(-c2ccccc2)n1C	11.7	-4.0	-9.2	81.7*	-13.1	21.0
O=C(/C(=N/N=C/c1ccc(O)c(O)c1)c1ccccc1)c1ccccc1	2.7	-12.0	-7.5	-26.4	-25.1	50.5*
O=C(Nc1cccc(-c2cn3cccnc3n2)c1)c1ccc2c(c1)OCO2	1.7	-1.0	7.7	41.2	-5.9	57.0*
O=C(/N=C1\NC(=O)C(F)(C(F)(F)F)S1)NC1CCCCC1 (stereo not given)	43.9*	0.0	42.4	-3.9	-8.8	33.6
COC(=O)c1[nH]c2ccc(Cl)cc2c1NC(=O)C1CC1	8.1	0.0	-2.9	-7.0	-7.5	29.8
CC1(c2cccc3ccccc23)NC(=O)N(CC(=O)NC2CCS(=O)(=O)C2)C1=O (stereo not given)	3.9	-4.0	-6.7	97.7*	-10.6	15.7
CCOc1cc2[nH]c(=S)n(CCC(=O)NCc3ccc(OC)cc3)c(=O)c2cc1OCC	-20.5	0.0	38.8	35.2	35.1*	-1.2
SMILES	eIF4E-4G inh	Mcl-1 Bim block	14-3-3 Bad inh	Mcl1-Bid inh	NCF1 inh	Mcl1-Noxa inh
COc1ccc(-c2nc(SC(CC(=O)NCCN3CCOCC3)c3cccs3)n[nH]2)cc1 (stereo not given)	-7.9	0.0	-11.0	-28.2	-6.4	0.2
COc1ccc(Nc2nc(-c3ccccc3)nc3ccccc23)cc1S(=O)(=O)N1CCOCC1	-4.0	/	1.1	5.0	-51.9	-2.5
Cc1cc(C2=NNC(=NC3CC3)SC2)c(C)n1Cc1ccco1	-2.8	61.0*	-3.7	-38.6	-20.4	19.0
CCOC(=O)Cn1c(=O)oc2cc(S(=O)(=O)Nc3cc(OCC)ccc3OCC)ccc21	/	-3.0	/	-73.2	28.0	7.3
CN1N=C2c3ccccc3CCCC2C1c1ccc(F)cc1 (stereo not given)	-7.3	/	1.8	-143.3	-7.0	-12.9
CCOc1ccc(N2C(=O)c3cccnc3C2Nc2ccc(F)cc2)cc1 (stereo not given)	-3.1	0.0	-5.6	83.6*	-22.4	18.5
CCN(CC)CCN(Cc1cc2ccc(C)c(C)c2[nH]c1=O)C(=S)NCc1ccco1	0.3	-1.0	-6.9	-61.8	-13.8	-3.7
CC1(C)Cc2c(c(-c3ccco3)nc3sc4c(NCCCO)ncnc4c23)CO1	-3.3	/	1.5	1.6	-17.9	48.6
O=C(NC1CC1)C1=C[C@@H](C2CC2)C[C@@H](OCc2ccc(CO)cc2)O1	33.7*	/	1.4	-14.4	-11.3	2.7
O=C(Cn1c2[n+](c3ccc(C(F)(F)F)cc31)CCCCC2)Nc1ccccc1	34.0*[fluorescence artefact?]	-2.0	4.4	1.4	3.2	3.2
COc1ccc(-c2nnc(Nc3nc4c(OC)cccc4s3)o2)c(OC)c1	/	-1.0	/	-74.2	-15.0	-6.4
CCOc1ccccc1Nc1nc(-c2sc(NC(=O)c3ccc([N+](=O)[O-])cc3)nc2C)cs1	-29.0	-1.0	62.4	95.7*	-5.2	86.2*
O=C(N/N=C/c1ccc(-c2ccccc2[N+](=O)[O-])o1)c1cncc(Br)c1	-1.8	30.0	-6.7	-16.6	-11.0	20.6
O=C(O)c1ccc(NC2=C/C(=N/S(=O)(=O)c3ccccc3)c3ccccc3C2=O)cc1	4.5	3.0	30.8	-1.9	0.5	93.4*
Nc1ccc(N)c(C(=O)O)c1	93.7*	/	95.9*	97.6*	41.0*	92.4*
Cc1ccc(-c2c(C(=O)Nc3ccccc3C)c(C)[nH]c(=S)c2C#N)o1	-1.6	-1.0	-0.2	-91.8	-5.9	23.4
CCOC(=O)C1(Cc2cccc(Cl)c2)CCCN(C(=O)C2CC2)C1 (stereo not given)	-0.9	-3.0	-16.0	-23.4	8.9	6.2
Cc1cc(C)nc(NCC(O)COc2ccccc2C)n1 (stereo not given)	-1.7	-2.0	9.0	100.7*	-6.9	-13.4
Cc1cc(=O)oc2cc(NC(=O)c3cc4ccccc4o3)ccc12	-1.6	0.0	22.1	45.5	3.8	18.2
Cc1ccc(S(=O)(=O)N(C)CC(O)Cn2c3ccccc3c3ccccc32)cc1 (stereo not given)	5.0	0.0	8.2	72.4*	3.9	6.8
O=S(=O)(Nc1ccc(N=Nc2ccc(O)c3ccccc23)cc1)c1ccccc1	-1.2	1.0	-13.0	-29.2	-62.9	58.8*
C=CCc1cc(C)ccc1OCCn1ccnc1	-15.6	6.0	72.0*	8.9	-12.2	2.4
CC(Sc1ccc2nnc(-c3ccc(F)cc3)n2n1)C(=O)O (stereo not given)	13.7	-5.0	9.2	-26.3	23.4	9.9
